The results in this text go back to paper PMC4552634, “A New Set of Chemical Starting Points with Plasmodium falciparum Transmission-Blocking Potential for Antimalarial Drug Discovery” (PLoS ONE, 2015).

Hit rate of the full screen: of about 13,000 compounds, about 3,200 (25%) showed an effect of 50% or more. Some of the results follow.

The test system of this test is P. falciparum stage V gametocytes. Further details: BacTiter-Glo ATP luminescence viability of purified stage V gametocytes in 384-well plates, per cent inhibition versus DMSO. Conditions: 48 h, 5 µM; inhibitor.
For the molecule `COc1cccc2sc(Nc3nc(-c4ccccn4)cs3)nc12` [TCMDC-125543], the “% Inhibition” value was determined as 33.34%. For the molecule `CCc1ccc(CN2CCC(NC(=O)c3ccc(-c4ccc(N(C)C)cc4)s3)CC2)cc1` [TCMDC-134344], the “% Inhibition” value is -78.7%. On to `CCCCCN1CCCC(NS(=O)(=O)c2cccc(C(=O)Nc3cccc(C(F)(F)F)c3)c2)C1` (stereo not drawn) [TCMDC-132768], for which the “% Inhibition” value is listed as 75.62%. With `N#Cc1ccc(-c2ccc(C(=O)NCCCCN3CCC(c4cc(Br)c5c(c4O)CCCC5)CC3)cc2)cc1` [TCMDC-135238], the “% Inhibition” value is listed as -99.04%. The same measure for `Oc1ccc2nc(NCCCc3ccccc3)nc(NCCc3ccccc3)c2c1` [TCMDC-138406]: 91.92%. Then `O=S(=O)(NCCN1CCCC1)c1ccc(-c2cccc(CNCCc3cccs3)c2)cc1` [TCMDC-132374], with 64.21%; and `Cc1cc(=O)c2cc(Oc3ccc(OC(F)(F)F)cc3)ccc2[nH]1` [TCMDC-138906], with 0.2157%; and `O=C(Nc1ccc(-c2ccc(-c3nc4ccccc4[nH]3)s2)cc1)c1ccncc1` [TCMDC-136954], with 11.16%.

Turning to `Cc1ccccc1C1CCN(c2ncc(C(=O)NC3CC3)cc2Cl)CC1` [TCMDC-134609], the “% Inhibition” value is 14.1%. For `CC(C)CNCc1cccc(-c2cccc(CNc3ccc4ncccc4c3)c2)c1` [TCMDC-140718], the “% Inhibition” value came out at 9.838%.

For `CC1(C)N=C(N)N=C(N)N1c1cc(Cl)c(Cl)c(Cl)c1` [TCMDC-137508], the “% Inhibition” value was found to be -8.001%. As to `CC(Nc1ccc2c(c1)OCCO2)C(=O)Nc1cc(C(F)(F)F)ccc1N1CCOCC1` (stereo not drawn) [TCMDC-124859], the “% Inhibition” value turned out to be -69.42%. For the molecule `Cc1nc(-c2nc(NCCc3c(C)noc3C)ncc2-c2ccsc2)sc1C` [TCMDC-125357], the “% Inhibition” value is given as 20.64%. Then `CC(C)Oc1cc2c(cc1NS(=O)(=O)c1ccc(-c3cccs3)cc1)CCN(C)CC2` [TCMDC-141486], with 15.65%. Take `COc1ccc(NC(=O)[C@H](CC(C)C)Nc2cc(C)nc(NCCOc3ccccc3)n2)cc1` [TCMDC-134760]: the “% Inhibition” value is 36.25%.

With `Cc1cc(-c2cc(Cl)ccc2Cl)no1` [TCMDC-131691], the “% Inhibition” value is listed as -15.9%. Then `COc1cc2nc(-c3ccccc3)nc(N3CCN(CC(=O)N4CCCC4)CC3)c2cc1OC` [TCMDC-125097], with -15.61%; and `O=S(=O)(ON=C1CCc2ccccc21)c1ccc(Cl)cc1` [TCMDC-125427], with 20.26%. For `CCCC/C=C(\Cl)c1ccc(O)c2c1C[C@H]1C[C@H]3[C@H](N(C)C)C(=O)C(C(N)=O)=C(O)[C@@]3(O)C(=O)C1=C2O` [TCMDC-138656], the “% Inhibition” value is listed as 85.94%. For the molecule `CC(C)N1CCC(N(Cc2ccc(-c3ccc(Cl)cc3)cc2)C(=O)Cn2c(CCc3cccc(F)c3F)cc(=O)c3ccccc32)CC1` [TCMDC-141363], the “% Inhibition” value is listed as 102.7%. For `Nc1nc(N)c2c(Sc3ccc(F)cc3)cccc2n1` [TCMDC-137179], the “% Inhibition” value was 36.57%. In the case of `CCNc1cc(C(=O)N[C@@H](Cc2ccccc2)[C@H](O)CNC2(Cc3cccc(Cl)c3)CCC2)cc(N2CCCCS2(=O)=O)c1` [TCMDC-135383], the “% Inhibition” value is given as 17.64%. Regarding `Cc1ccc(Nc2ccnc(Nc3ccc4c(c3)CS(=O)(=O)C4)n2)cc1O` [TCMDC-138484], the “% Inhibition” value came to -40.59%. As to `COc1ccc(NC(=O)Nc2ccc(-c3ccccc3)cc2Cl)cc1N1CCN(C)CC1` [TCMDC-139137], the “% Inhibition” value was -40.38%. Then `O=C(C=Cc1ccc(Cl)c(Cl)c1)NCCCCCN1CCCC(CCCNC(=O)c2sc3ccccc3c2Cl)C1` (stereo not drawn) [TCMDC-139579], with 100.9%; and `Cc1cccc(CN2CCCN(Cc3ccc(C(=O)Nc4ccc(C(C)(C)C)cc4)cc3)CC2)c1` [TCMDC-136434], with -28%; and `Cc1ccc(C2CCN(CCCCNC(=O)c3ccc(-c4ccc(C(F)(F)F)cc4)cc3)CC2)c(O)c1` [TCMDC-138538], with 45.11%. Consider `O=C1NCN(c2ccc(O)cc2)C12CCN(CCCC(c1ccc(F)cc1)c1ccc(F)cc1)CC2` [TCMDC-138052], for which the “% Inhibition” value is given as -32.4%. Then `O=C(NCCc1ccccc1)N(Cc1ccccc1-c1cccc(CNCc2ccc3c(c2)OCO3)c1)C1CCN(Cc2ccccc2)CC1` [TCMDC-140614], with 15.63%; and `Cc1nc2nc(N)nc(N)c2c(C)c1Cc1cccs1` [TCMDC-137642], with -3.344%; and `Cc1ccc(CN2CCCN(Cc3cccc(NC(=O)c4ccc(Cl)c(Cl)c4)c3)CC2)cc1` [TCMDC-141835], with 80.74%. The same measure for `Fc1ccc(Nc2ccnc3cc(I)ccc23)c(Cl)c1` [TCMDC-138387]: 14.07%.

`COc1ccc(NC(=O)/C=C/c2ccc(Oc3ccccc3Cl)c([N+](=O)[O-])c2)cc1OCCN(C(C)C)C(C)C` [TCMDC-140388]: the “% Inhibition” value is -71.01%. On to `Cc1cnc(Nc2ccccc2)nc1NCCC(=O)Nc1ccccc1` [TCMDC-134914], for which the “% Inhibition” value is 19.34%. Turning to `COc1ccc(O)c(Cc2cnc3nc(N)nc(N)c3c2C)c1` [TCMDC-137998], the “% Inhibition” value is given as -28.9%. On to `CCN(CC)CCN(Cc1ccc(-c2ccc(C(F)(F)F)cc2)cc1)C(=O)Cn1c(CCc2cccc(F)c2F)cc(=O)c2c1CCCC2` [TCMDC-141327], for which the “% Inhibition” value is listed as 62.98%. With `CC(C)c1ccc(NS(=O)(=O)c2cccc(C(=O)NC3CCN(CC4CCCCC4)CC3)c2)cc1` [TCMDC-136739], the “% Inhibition” value is recorded as -17.03%.

For the molecule `COc1ccc(-c2cnc3ccc(NCc4ccc(S(N)(=O)=O)cc4)nn23)cn1` [TCMDC-136688], the “% Inhibition” value was found to be 73.26%. The same measure for `COC(=O)c1ccc2c(c1)nc(Nc1cccc(F)c1)n2CC(O)c1ccccn1` (stereo not drawn) [TCMDC-138586]: -5.24%. For `CCCCNc1nccc2ccc(-c3ccncc3)cc12` [TCMDC-136490], the “% Inhibition” value is given as -10.89%.

As for `CCOC(=O)c1cccc(NC(=O)Nc2cc(C)nc3ccccc23)c1` [TCMDC-138957], the “% Inhibition” value is listed as -2.163%. In the case of `Cc1cc(C=C(P(=O)(OC(C)C)OC(C)C)P(=O)(OC(C)C)OC(C)C)c2ccccc2c1O` [TCMDC-138940], the “% Inhibition” value was determined as 80.96%. In the case of `CCCCNCc1ccc(-c2nc(CN(CCCN3CCN(C)CC3)C(=O)Nc3cccc(Cl)c3)cs2)cc1` [TCMDC-141637], the “% Inhibition” value is on record as 88.1%.

On to `Cc1c2ccncc2c(C)c2c1[nH]c1ccccc12` [TCMDC-125546], for which the “% Inhibition” value is -37.29%. `Cc1cc(Nc2ccncc2)n2nc(C)c(-c3ccc(Cl)cc3)c2n1` [TCMDC-124478]: the “% Inhibition” value is recorded as 102.4%.
